Experimental data reported in PubChem BioAssay AID1159580 (chemical genetic matrix, 2015).
Out of some 5,500 compounds screened, about 2,000 (36%) were called active. Another 18% or so got no clear call; they are omitted. Rule as the data show it: active = normalized growth mostly below about 0.91 (no sharp cut-off); inconclusive = no clear call, values can overlap the other calls; inactive = mostly above about 0.92. The list shows a part of the results.

Experiment: chemical genetic growth profiling, strain panel (AID 1159580);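 also: tested at 20 µM; growth read once vehicle control cultures reached saturation at 30 °C; 1 = growth at the plate median or of vehicle wells; lower values mean less growth of the strain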
Conditions: growth OD

Measured: normalized growth

Cc1cc2cc3c(C)cc(=O)oc3c(C)c2o1
active: S. cerevisiae deletion strains, locus YLR418C, strain cdc73, hits give low values 0.83 | S. cerevisiae deletion strains, locus YML032C, strain rad52, hits give low values 0.8 | S. cerevisiae deletion strains, locus YMR125W, strain sto1, hits give low values 1.11 [resistant] | S. cerevisiae deletion strains, locus YNL248C, strain rpa49, hits give low values 0.861 | S. cerevisiae deletion strains, locus YNL307C, strain MCK1, hits give low values 0.905
inactive: S. cerevisiae deletion strains, locus YKL009W, strain mrt4, hits give low values 0.894 | S. cerevisiae deletion strains, locus YKL068W, hits give low values 1.01 | S. cerevisiae deletion strains, locus YKL085W, strain MDH1 (second series), hits give low values 0.992 | S. cerevisiae deletion strains, locus YKL085W, strain MDH1, hits give low values 0.992 | S. cerevisiae deletion strains, locus YKL160W, strain elf1, hits give low values 0.951 | S. cerevisiae deletion strains, locus YKL190W, strain CNB1, hits give low values 0.981 | S. cerevisiae deletion strains, locus YKR001C, strain vps1, hits give low values 0.916 | S. cerevisiae deletion strains, locus YKR026C, strain gcn3, hits give low values 0.987 | S. cerevisiae deletion strains, locus YKR091W, strain srl3, hits give low values 1.01 | S. cerevisiae deletion strains, locus YLL001W, strain dnm1, hits give low values 0.993 | S. cerevisiae deletion strains, locus YLL026W, hits give low values 0.981 | S. cerevisiae deletion strains, locus YLL041C, strain sdh2, hits give low values 1.01 | S. cerevisiae deletion strains, locus YLR027C, strain aat2, hits give low values 1 | S. cerevisiae deletion strains, locus YLR039C, strain RIC1, hits give low values 0.927 | S. cerevisiae deletion strains, locus YLR058C, strain SHM2, hits give low values 0.971 | S. cerevisiae deletion strains, locus YLR102C, strain apc9, hits give low values 0.994 | S. cerevisiae deletion strains, locus YLR113W, strain HOG1, hits give low values 1.02 | S. cerevisiae deletion strains, locus YLR221C, strain rsa3, hits give low values 0.947 | S. cerevisiae deletion strains, locus YLR258W, strain gsy2, hits give low values 0.956 | S. cerevisiae deletion strains, locus YLR262C, strain YPT6 (second series), hits give low values 0.994 | S. cerevisiae deletion strains, locus YLR262C, strain YPT6, hits give low values 0.912 | S. cerevisiae deletion strains, locus YLR268W, strain sec22, hits give low values 0.898 | S. cerevisiae deletion strains, locus YLR320W, strain mms22, hits give low values 0.909 | S. cerevisiae deletion strains, locus YLR330W, strain CHS5, hits give low values 0.984 | S. cerevisiae deletion strains, locus YLR342W, strain FKS1 (second series), hits give low values 0.915 | S. cerevisiae deletion strains, locus YLR342W, strain FKS1, hits give low values 0.994 | S. cerevisiae deletion strains, locus YLR357W, strain rsc2, hits give low values 1.1 | S. cerevisiae deletion strains, locus YLR370C, strain arc18, hits give low values 0.986 | S. cerevisiae deletion strains, locus YLR371W, strain rom2, hits give low values 0.99 | S. cerevisiae deletion strains, locus YLR384C, strain iki3, hits give low values 1 | S. cerevisiae deletion strains, locus YML016C, strain PPZ1, hits give low values 0.951 | S. cerevisiae deletion strains, locus YML120C, strain ndi1, hits give low values 0.996 | S. cerevisiae deletion strains, locus YML124C, strain tub3, hits give low values 0.986 | S. cerevisiae deletion strains, locus YMR058W, strain fet3, hits give low values 0.945 | S. cerevisiae deletion strains, locus YMR078C, strain ctf18, hits give low values 0.974 | S. cerevisiae deletion strains, locus YMR129W, hits give low values 1.02 | S. cerevisiae deletion strains, locus YMR205C, strain PFK2, hits give low values 1.03 | S. cerevisiae deletion strains, locus YMR223W, strain ubp8, hits give low values 0.936 | S. cerevisiae deletion strains, locus YMR231W, strain pep5, hits give low values 1 | S. cerevisiae deletion strains, locus YMR263W, strain SAP30, hits give low values 0.908 | S. cerevisiae deletion strains, locus YMR307W, strain GAS1, hits give low values 0.887 | S. cerevisiae deletion strains, locus YNL067W, strain RPL9B, hits give low values 0.897 | S. cerevisiae deletion strains, locus YNL071W, strain lat1, hits give low values 0.931 | S. cerevisiae deletion strains, locus YNL128W, strain TEP1, hits give low values 0.975 | S. cerevisiae deletion strains, locus YNL153C, strain GIM3, hits give low values 0.918 | S. cerevisiae deletion strains, locus YNL183C, strain NPR1, hits give low values 0.924 | S. cerevisiae deletion strains, locus YNL209W, strain ssb2, hits give low values 0.981 | S. cerevisiae deletion strains, locus YNL233W, strain BNI4, hits give low values 0.885 | S. cerevisiae deletion strains, locus YNL250W, strain rad50, hits give low values 0.963 | S. cerevisiae deletion strains, locus YNL271C, strain bni1, hits give low values 0.964 | S. cerevisiae deletion strains, locus YNL298W, strain CLA4, hits give low values 0.941 | S. cerevisiae deletion strains, locus YNL322C, strain KRE1 (second series), hits give low values 1 | S. cerevisiae deletion strains, locus YNL322C, strain KRE1, hits give low values 0.993 | S. cerevisiae deletion strains, locus YNR049C, strain mso1, hits give low values 1.01 | S. cerevisiae deletion strains, locus YNR052C, strain pop2, hits give low values 0.98 | S. cerevisiae deletion strains, locus YOL006C, strain TOP1, hits give low values 0.585 | S. cerevisiae deletion strains, locus YOL012C, strain htz1 0.819 | S. cerevisiae deletion strains, locus YOL147C, strain pex11, hits give low values 0.986 | S. cerevisiae deletion strains, locus YOR001W, strain rrp6, hits give low values 0.972 | S. cerevisiae deletion strains, locus YOR061W, strain CKA2, hits give low values 0.97 | S. cerevisiae deletion strains, locus YOR069W, strain VPS5, hits give low values 0.974 | S. cerevisiae deletion strains, locus YOR070C, strain gyp1, hits give low values 0.979 | S. cerevisiae deletion strains, locus YOR080W, strain dia2, hits give low values 1 | S. cerevisiae deletion strains, locus YOR083W, strain WHI5, hits give low values 0.941 | S. cerevisiae deletion strains, locus YOR106W, strain vam3, hits give low values 0.98 | S. cerevisiae deletion strains, locus YOR136W, strain idh2, hits give low values 0.969 | S. cerevisiae deletion strains, locus YOR144C, strain elg1, hits give low values 0.979 | S. cerevisiae deletion strains, locus YOR184W, strain ser1, hits give low values 0.875 | S. cerevisiae deletion strains, locus YOR231W, strain MKK1, hits give low values 0.926 | S. cerevisiae deletion strains, locus YOR265W, strain rbl2, hits give low values 0.995 | S. cerevisiae deletion strains, locus YOR270C, strain vph1, hits give low values 0.872 | S. cerevisiae deletion strains, locus YOR290C, strain snf2, hits give low values 0.949 | S. cerevisiae deletion strains, locus YOR316C, strain cot1, hits give low values 0.989 | S. cerevisiae deletion strains, locus YPL051W, strain arl3, hits give low values 0.982 | S. cerevisiae deletion strains, locus YPL055C, strain LGE1, hits give low values 0.88 | S. cerevisiae deletion strains, locus YPL078C, strain atp4, hits give low values 0.976 | S. cerevisiae deletion strains, locus YPL106C, strain sse1, hits give low values 0.92 | S. cerevisiae deletion strains, locus YPL240C, strain hsp82, hits give low values 0.994 | S. cerevisiae deletion strains, locus YPL241C, strain CIN2, hits give low values 0.985 | S. cerevisiae deletion strains, locus YPL256C, strain CLN2, hits give low values 0.993 | S. cerevisiae deletion strains, locus YPR119W, strain clb2, hits give low values 0.987 | S. cerevisiae deletion strains, locus YPR141C, strain kar3, hits give low values 0.996 | S. cerevisiae deletion strains, locus YPR163C, strain tif3, hits give low values 0.969 | S. cerevisiae deletion strains, locus YPR167C, strain met16, hits give low values 0.983 | S. cerevisiae deletion strains, strain wtn01, hits give low values 0.931 | S. cerevisiae strains, strain wild type, hits give low values 0.964
